For assay [1], the system named is Epidermal growth factor receptor (Homo sapiens), P00533 [T790M]. To be noted: at 1 µM.
Assay [2] has as its system Epidermal growth factor receptor (Homo sapiens), P00533 [L858R,T790M]. Particulars: at 0.1 µM.
For assay [3] the test system is unchanged. Particulars: at 1 µM.
Assay [4] concerns the target Ephrin type-A receptor 2 (Homo sapiens) (UniProt P29317). To be noted: at 0.1 µM.
The target is the same in assay [5]. To be noted: at 1 µM.
Assay [6] deals with T1, Ephrin type-A receptor 3 (Homo sapiens) (UniProt P29320).
T1 sequence (whole entry): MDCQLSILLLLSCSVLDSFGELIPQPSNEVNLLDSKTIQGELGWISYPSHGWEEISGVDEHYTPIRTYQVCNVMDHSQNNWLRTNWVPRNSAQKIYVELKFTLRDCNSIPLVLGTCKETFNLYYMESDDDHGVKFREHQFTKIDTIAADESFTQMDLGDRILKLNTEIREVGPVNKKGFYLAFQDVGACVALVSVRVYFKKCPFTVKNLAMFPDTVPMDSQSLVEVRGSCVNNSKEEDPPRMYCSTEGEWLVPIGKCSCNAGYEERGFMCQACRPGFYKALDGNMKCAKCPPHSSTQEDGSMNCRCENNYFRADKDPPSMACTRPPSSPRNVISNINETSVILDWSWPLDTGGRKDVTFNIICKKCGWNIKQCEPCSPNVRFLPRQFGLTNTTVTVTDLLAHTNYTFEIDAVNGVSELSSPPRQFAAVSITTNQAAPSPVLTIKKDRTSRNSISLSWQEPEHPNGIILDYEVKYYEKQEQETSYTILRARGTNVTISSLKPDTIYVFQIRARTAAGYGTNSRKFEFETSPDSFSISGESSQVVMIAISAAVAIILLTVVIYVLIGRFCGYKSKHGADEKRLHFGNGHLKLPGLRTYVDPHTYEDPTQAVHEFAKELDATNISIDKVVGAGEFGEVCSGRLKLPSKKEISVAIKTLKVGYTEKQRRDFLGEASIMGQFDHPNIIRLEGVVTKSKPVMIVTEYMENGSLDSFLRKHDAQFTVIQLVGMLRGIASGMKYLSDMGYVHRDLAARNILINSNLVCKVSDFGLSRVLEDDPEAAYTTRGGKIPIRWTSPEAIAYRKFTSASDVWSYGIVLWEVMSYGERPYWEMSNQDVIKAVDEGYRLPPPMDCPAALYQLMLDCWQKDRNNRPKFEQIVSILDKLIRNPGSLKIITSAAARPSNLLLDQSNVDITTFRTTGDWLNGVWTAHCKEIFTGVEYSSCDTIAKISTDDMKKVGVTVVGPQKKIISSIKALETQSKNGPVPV
Particulars: at 0.1 µM.

Assay [7] addresses T1, Ephrin type-A receptor 3 (Homo sapiens). To be noted: at 1 µM.
Assay [8] deals with Ephrin type-A receptor 4 (Homo sapiens) (UniProt P54764). Particulars: at 0.1 µM.
Sequence of Ephrin type-A receptor 4 (Homo sapiens) (P54764 whole entry): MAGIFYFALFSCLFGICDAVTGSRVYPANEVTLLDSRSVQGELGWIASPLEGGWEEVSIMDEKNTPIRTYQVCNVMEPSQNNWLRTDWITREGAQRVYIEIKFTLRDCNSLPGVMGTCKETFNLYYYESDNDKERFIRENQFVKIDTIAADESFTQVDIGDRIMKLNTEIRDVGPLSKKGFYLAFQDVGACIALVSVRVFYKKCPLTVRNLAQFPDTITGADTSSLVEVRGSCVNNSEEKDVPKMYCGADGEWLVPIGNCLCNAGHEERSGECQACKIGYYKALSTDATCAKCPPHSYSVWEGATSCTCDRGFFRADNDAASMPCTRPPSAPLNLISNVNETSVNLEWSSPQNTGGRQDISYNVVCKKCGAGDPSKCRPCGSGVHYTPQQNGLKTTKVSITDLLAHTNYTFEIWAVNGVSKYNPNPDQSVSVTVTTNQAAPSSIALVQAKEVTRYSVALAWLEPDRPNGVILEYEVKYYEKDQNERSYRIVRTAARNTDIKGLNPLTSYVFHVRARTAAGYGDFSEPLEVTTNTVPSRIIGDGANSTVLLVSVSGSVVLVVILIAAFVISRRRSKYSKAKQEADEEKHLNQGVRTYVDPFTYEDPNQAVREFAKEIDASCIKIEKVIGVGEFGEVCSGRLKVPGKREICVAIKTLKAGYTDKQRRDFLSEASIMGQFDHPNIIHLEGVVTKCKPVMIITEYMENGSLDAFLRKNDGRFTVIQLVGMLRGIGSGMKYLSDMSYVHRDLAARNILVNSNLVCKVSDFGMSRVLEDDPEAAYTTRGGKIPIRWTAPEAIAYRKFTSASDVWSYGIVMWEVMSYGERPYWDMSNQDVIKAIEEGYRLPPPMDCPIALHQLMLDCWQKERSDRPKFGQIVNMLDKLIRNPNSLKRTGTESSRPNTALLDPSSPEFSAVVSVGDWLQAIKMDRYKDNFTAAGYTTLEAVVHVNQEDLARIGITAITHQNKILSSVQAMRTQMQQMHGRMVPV
The target is the same in assay [9]. To be noted: at 1 µM.
For assay [10], the target named is T2, Ephrin type-B receptor 2 (Homo sapiens) (UniProt P29323).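 Note: reported as mean inhibition of EPHB2, from the GSK PKIS dataset.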
T2 sequence (whole entry): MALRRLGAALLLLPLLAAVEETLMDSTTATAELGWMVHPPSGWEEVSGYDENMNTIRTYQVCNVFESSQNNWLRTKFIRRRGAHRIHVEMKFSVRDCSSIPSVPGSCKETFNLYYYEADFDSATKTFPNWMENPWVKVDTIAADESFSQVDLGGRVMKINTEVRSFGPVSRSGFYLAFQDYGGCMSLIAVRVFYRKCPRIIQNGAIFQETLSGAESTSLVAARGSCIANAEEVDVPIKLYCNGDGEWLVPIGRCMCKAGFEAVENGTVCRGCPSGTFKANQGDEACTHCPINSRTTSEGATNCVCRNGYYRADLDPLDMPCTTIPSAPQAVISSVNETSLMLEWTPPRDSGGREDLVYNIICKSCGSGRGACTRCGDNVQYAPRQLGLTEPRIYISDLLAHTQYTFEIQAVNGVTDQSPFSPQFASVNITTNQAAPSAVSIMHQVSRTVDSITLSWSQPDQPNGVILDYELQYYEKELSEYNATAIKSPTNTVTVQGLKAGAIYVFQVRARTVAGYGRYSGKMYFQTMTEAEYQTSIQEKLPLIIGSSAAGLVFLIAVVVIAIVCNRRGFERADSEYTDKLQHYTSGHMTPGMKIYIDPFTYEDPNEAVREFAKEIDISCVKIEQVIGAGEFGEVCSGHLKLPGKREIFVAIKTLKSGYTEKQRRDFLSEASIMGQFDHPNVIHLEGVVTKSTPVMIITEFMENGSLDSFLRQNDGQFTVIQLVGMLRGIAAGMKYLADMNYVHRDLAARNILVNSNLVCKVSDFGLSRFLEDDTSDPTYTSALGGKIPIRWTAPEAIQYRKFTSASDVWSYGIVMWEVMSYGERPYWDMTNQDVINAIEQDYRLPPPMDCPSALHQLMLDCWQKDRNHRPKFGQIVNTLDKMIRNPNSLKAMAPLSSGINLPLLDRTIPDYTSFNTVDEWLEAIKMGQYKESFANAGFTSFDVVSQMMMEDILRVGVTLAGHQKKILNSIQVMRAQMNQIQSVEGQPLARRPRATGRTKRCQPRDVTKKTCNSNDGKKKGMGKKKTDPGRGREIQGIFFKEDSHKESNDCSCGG
Particulars: at 0.1 µM.

Sequence of Ephrin type-A receptor 2 (Homo sapiens) (P29317 whole entry): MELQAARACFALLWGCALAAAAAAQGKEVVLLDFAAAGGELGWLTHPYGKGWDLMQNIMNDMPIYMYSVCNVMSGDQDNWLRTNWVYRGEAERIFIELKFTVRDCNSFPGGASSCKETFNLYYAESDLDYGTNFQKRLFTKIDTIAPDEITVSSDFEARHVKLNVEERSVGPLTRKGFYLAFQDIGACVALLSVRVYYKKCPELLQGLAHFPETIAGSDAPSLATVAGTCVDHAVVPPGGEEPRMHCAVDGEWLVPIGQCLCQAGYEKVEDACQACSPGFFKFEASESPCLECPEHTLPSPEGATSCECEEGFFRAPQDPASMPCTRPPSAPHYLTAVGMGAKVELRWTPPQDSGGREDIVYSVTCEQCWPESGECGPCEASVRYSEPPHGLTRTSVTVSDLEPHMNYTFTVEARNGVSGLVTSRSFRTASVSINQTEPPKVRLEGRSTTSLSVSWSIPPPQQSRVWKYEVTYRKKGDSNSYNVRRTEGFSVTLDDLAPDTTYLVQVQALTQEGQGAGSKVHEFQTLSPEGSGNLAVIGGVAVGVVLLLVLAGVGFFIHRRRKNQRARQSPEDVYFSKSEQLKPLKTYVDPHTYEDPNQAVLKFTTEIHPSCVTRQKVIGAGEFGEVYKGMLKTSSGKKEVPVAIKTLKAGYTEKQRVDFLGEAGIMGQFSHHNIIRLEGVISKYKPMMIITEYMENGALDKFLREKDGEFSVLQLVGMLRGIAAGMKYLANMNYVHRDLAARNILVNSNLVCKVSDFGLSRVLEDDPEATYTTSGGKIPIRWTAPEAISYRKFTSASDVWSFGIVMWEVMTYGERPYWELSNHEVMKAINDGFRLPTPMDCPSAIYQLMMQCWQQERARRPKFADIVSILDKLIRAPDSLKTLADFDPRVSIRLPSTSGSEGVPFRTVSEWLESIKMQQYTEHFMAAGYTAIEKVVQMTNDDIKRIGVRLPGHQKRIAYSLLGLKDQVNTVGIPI
Sequence of Epidermal growth factor receptor (Homo sapiens), P00533 [T790M] (P00533 whole entry T790M): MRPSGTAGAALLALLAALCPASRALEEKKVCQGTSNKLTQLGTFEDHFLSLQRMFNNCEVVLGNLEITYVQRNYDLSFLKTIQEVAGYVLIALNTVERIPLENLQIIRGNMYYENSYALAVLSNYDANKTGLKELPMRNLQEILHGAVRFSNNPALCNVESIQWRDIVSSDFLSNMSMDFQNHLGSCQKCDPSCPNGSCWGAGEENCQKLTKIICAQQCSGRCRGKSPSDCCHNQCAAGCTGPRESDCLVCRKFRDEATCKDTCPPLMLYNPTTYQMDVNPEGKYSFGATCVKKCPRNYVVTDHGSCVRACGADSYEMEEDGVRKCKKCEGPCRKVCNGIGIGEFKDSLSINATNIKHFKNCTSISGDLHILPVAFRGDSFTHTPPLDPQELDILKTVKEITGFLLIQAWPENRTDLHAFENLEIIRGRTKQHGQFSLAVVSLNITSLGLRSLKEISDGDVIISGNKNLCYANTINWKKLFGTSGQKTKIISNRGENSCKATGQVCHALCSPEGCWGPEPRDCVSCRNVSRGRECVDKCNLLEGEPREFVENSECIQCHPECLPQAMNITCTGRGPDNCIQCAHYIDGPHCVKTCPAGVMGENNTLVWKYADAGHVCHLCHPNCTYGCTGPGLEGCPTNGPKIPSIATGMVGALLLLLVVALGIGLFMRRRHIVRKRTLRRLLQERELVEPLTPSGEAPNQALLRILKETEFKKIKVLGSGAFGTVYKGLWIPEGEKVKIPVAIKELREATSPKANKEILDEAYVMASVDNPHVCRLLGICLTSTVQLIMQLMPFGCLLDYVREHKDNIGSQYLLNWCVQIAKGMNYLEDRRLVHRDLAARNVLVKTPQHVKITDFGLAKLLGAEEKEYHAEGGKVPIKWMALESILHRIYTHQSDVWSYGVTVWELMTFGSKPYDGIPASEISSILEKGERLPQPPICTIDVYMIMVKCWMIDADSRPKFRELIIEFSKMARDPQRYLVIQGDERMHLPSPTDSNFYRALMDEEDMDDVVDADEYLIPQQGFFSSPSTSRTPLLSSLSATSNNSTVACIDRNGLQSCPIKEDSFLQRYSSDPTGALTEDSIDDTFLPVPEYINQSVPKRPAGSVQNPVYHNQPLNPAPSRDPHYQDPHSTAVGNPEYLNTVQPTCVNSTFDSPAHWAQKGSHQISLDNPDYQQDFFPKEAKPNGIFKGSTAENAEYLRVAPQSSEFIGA
Sequence of Epidermal growth factor receptor (Homo sapiens), P00533 [L858R,T790M] (P00533 whole entry T790M/L858R, looked up): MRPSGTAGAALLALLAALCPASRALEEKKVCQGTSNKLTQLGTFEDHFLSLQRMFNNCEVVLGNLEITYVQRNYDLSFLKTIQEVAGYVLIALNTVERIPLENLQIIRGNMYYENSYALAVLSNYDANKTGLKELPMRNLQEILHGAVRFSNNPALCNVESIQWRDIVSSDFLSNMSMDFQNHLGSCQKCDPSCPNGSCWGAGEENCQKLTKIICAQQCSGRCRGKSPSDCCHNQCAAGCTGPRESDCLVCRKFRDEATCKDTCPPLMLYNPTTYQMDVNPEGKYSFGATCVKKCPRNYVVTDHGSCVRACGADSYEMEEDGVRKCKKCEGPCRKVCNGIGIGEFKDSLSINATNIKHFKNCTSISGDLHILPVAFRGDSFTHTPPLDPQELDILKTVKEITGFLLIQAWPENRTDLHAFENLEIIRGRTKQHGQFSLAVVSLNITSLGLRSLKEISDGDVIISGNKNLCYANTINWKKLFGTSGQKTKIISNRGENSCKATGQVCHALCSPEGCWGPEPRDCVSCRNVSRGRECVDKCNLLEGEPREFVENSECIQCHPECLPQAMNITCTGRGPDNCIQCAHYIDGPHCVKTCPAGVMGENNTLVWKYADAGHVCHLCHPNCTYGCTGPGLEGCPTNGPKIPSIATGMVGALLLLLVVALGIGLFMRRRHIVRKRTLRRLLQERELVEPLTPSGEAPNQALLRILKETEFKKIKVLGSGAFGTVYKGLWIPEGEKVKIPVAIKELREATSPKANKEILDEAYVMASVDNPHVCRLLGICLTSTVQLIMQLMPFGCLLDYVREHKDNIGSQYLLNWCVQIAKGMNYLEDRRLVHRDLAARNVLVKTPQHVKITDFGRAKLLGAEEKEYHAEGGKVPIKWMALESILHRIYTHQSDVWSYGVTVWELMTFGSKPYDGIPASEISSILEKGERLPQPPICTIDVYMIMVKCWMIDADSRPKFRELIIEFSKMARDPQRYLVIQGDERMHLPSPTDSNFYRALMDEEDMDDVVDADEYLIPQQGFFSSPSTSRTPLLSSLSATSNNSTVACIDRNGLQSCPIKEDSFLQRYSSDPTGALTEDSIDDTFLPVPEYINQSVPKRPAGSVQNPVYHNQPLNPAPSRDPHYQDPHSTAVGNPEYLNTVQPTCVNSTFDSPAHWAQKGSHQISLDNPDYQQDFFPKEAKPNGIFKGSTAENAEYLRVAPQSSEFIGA

Take `COc1cccc(-n2ncc3c(N/N=C/c4cccc(F)c4)ncnc32)c1`: the inhibition in assay [1] was 0.45%; in [2], -0.32%; in assay [3], 2.54%; in assay [4], -6.37%; in [5], -5.64%; in [6], -1.03%. In addition, the inhibition in [7] is -0.95%; in [8] it was 4.81%; in assay [9] it was 2.57%; in assay [10] it was 3.17%.

For the compound `CNC(=O)c1cncc(/C=C/c2c(Cl)cccc2Cl)c1`, the inhibition in [1] is 0.83%; in assay [2] it was 0.18%; in assay [3] it was 3.2%; in assay [4], 0.35%; in assay [5], 17.3%; in [6], -0.5%. Further, the inhibition in assay [7] stood at 5.3%; in assay [8], 7.99%; in [9], 43.6%; in [10] it was 10.3%.

As to `Cc1ccc(C(=O)NC2CCCCC2)cc1-c1ccc(C(=O)NCC2CC2)cc1`, the inhibition in [1] is -2.05%; in assay [2] it was -0.59%; in [3] it was -0.67%; in assay [4] it was 2.02%; in [5], 1.67%; in assay [6] it was 5.5%. Moreover, the inhibition amounted to 5.14% in [7], 8.35% in assay [8], 3.57% in assay [9] and 6.79% in assay [10].

On to `CCn1c(-c2nonc2N)nc2c(C#CC(C)(C)O)nc(CN3CCCC3)cc21`, for which the inhibition in assay [1] is -1.46%; in [2] it was -1.08%; in [3], 0.28%; in assay [4], -1.52%; in [5], -2.75%; in assay [6] it was -2.69%. Further, the inhibition is 1.11% in assay [7], -7.89% in assay [8], -5.06% in [9] and -4.91% in [10].

In the case of `CCn1c(-c2nonc2N)nc2cncc(C(=O)N3CC[C@H](N)C3)c21`, the inhibition in [1] was 3.15%; in assay [2], 1.56%; in assay [3] it was 1.95%; in assay [4] it was -0.29%; in [5] it was -0.49%; in [6], 4.99%. Moreover, the inhibition is 5.74% in [7], 9.5% in assay [8], 10% in assay [9] and 5.01% in assay [10].

In the case of `CCCN1CCC=C(c2ccc(Nc3nc(Nc4ccccc4C(N)=O)c4cc[nH]c4n3)c(C)c2)C1`, the inhibition is 25.1% in assay [1]; 7.32% in [2]; 51.6% in [3]; 1.69% in assay [4]; -0.07% in assay [5]; 3.53% in assay [6]. Further, the inhibition in assay [7] came to 2.81%; in assay [8] it was 5.85%; in assay [9] it was 10.8%; in assay [10], 8.59%.

In the case of `COc1cc2ncn(-c3cc(OCc4ccccc4Cl)c(C(N)=O)s3)c2cc1OC`, the inhibition in [1] was 0.02%; in assay [2], -1.12%; in [3] it was 1.19%; in assay [4], -2.86%; in assay [5], -1.31%; in [6] it was -1.62%. Moreover, the inhibition came out at 0.98% in [7], 0.5% in assay [8], 7.32% in assay [9] and 2% in assay [10].

`O=C1NC(=O)C(c2ccccc2Cl)=C1Nc1cccc(O)c1`: the inhibition in [1] came to 0.02%; in assay [2], 0.56%; in assay [3], 1.35%; in assay [4], 2.61%; in [5] it was 1.5%; in assay [6], 2.51%. Besides, the inhibition in assay [7] was found to be 2.67%; in assay [8], 5.56%; in assay [9] it was 2.36%; in assay [10] it was 5.61%.

Turning to `CS(=O)(=O)Nc1ccc(N/C=C2\C(=O)Nc3ccccc32)cc1`, the inhibition was -1.95% in [1]; 0.26% in assay [2]; -4.58% in assay [3]; -2.34% in [4]; -1.5% in assay [5]; -5.95% in assay [6]. The inhibition in assay [7] is -4.36%; in assay [8] it was -6.81%; in assay [9], -2.53%; in [10] it was -6.42%.

With `c1cnn2ncc(-c3ccnc(Nc4ccc5c(c4)OCCO5)n3)c2c1`, the inhibition in [1] amounted to 2.42%; in [2], 2.19%; in [3] it was 7.05%; in [4], 2.91%; in assay [5], 5.71%; in [6], 7.54%. Further, the inhibition stood at 5.48% in assay [7], 12% in assay [8], 28.2% in assay [9] and 12.1% in assay [10].

For the compound `Cc1cc(O)cc(C)c1/C=C/c1cncc(-c2nn[nH]n2)c1`, the inhibition was 3.37% in assay [1]; 2.15% in [2]; 2.05% in [3]; 39.5% in assay [4]; 84.4% in [5]; 12.4% in assay [6]. Besides, the inhibition was determined as 34.8% in assay [7], 37.4% in [8], 87.6% in [9] and 15.1% in assay [10].

`O=C1NC(=O)C(N2CCc3ccccc32)=C1c1ccc(Cl)cc1`: the inhibition in assay [1] is -0.47%; in [2], 1.35%; in assay [3], 2.67%; in assay [4], 1.33%; in [5] it was 1.75%; in assay [6], 3.76%. For the same compound, the inhibition was 3.61% in assay [7], 8.28% in assay [8], 3.43% in [9] and 5.72% in assay [10].

As for `O=C(Nc1n[nH]c2nc(-c3ccco3)c(Br)cc12)C1CC1`, the inhibition in assay [1] is -0.71%; in assay [2], 5.44%; in assay [3], 0.25%; in assay [4], 1.53%; in assay [5], 1.29%; in assay [6], 6.55%. The inhibition was 4.24% in assay [7], 7.41% in assay [8], 2.95% in assay [9] and 7.31% in assay [10].

With `CCn1c(-c2nonc2N)nc2cnc(Oc3cccc(NC(=O)c4ccc(OCCN5CCOCC5)cc4)c3)cc21`, the inhibition in [1] was 2.18%; in [2], -0.63%; in assay [3], 3.24%; in assay [4] it was -2.53%; in [5], -2.47%; in assay [6] it was 3.26%. For the same compound, the inhibition was 4.85% in assay [7], 7.53% in assay [8], 7.73% in [9] and 5.7% in assay [10].

Regarding `COc1ccc2cc(-c3c(-c4ccncc4)nc(-c4ccc([S+](C)[O-])cc4)n3C)ccc2c1` (stereo not given), the inhibition in assay [1] was -0.54%; in [2] it was 1.75%; in assay [3] it was 0.88%; in [4] it was 1.69%; in [5], 1.61%; in assay [6], 3.89%. Besides, the inhibition is 5.2% in assay [7], -2.82% in [8], 8.03% in assay [9] and 3.58% in [10].

With `CCN1CCC(CC(=O)Nc2n[nH]c3nc(-c4cccs4)c(Br)cc23)CC1`, the inhibition in assay [1] is -1.12%; in assay [2], 0.09%; in [3] it was -0.41%; in assay [4], -3.7%; in assay [5] it was -1.54%; in assay [6], -7.71%. Also, the inhibition in assay [7] was -2.29%; in assay [8], -7.32%; in assay [9], -3.58%; in assay [10] it was -2.13%.

For `COC(=O)Nc1nc2cc(Oc3ccc(NC(=O)Nc4cccc(C(=O)O)c4)cc3)ccc2[nH]1`, the inhibition in assay [1] was 0.98%; in assay [2] it was -0.04%; in [3] it was 1.58%; in assay [4], -2.05%; in assay [5], -4.67%; in assay [6], -2.34%. In addition, the inhibition in assay [7] is -2.49%; in assay [8] it was 4.23%; in assay [9], 5.32%; in assay [10], 0.25%.

For the origin of these results see ChEMBL document CHEMBL1961873, “Compounds: GSK PKIS; Assays: Nanosyn kinase panel” (2012).
